About 79,000 compounds went through this panel and 15% of them were active in at least one assay; those are over-represented in the sample as a whole. Values without a mark were called inactive. The source made the active and inactive calls. Rule as the data show it: active = growth inhibition above about 70%; inactive = the rest.

The nature of assay [1]: NCI Yeast Anticancer Drug Screen. Data for the rad50 strain (AID 155).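 Also: 0% = growth of vehicle-only cultures of the same strain.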 The conditions noted are these: S. cerevisiae rad50 strain growth inhibition, stronger effect = higher value. In outline: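 Vehicle-treated cultures provide the reference for the growth inhibition reported for compound-exposed, repair-deficient yeast.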
Assay [2] is described as follows: NCI Yeast Anticancer Drug Screen. Data for the mec2-1 strain (AID 157). The conditions noted are these: S. cerevisiae mec2-1 strain, stronger effect = higher value. In short, it runs like this:
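Vehicle-treated cultures served as reference for growth inhibition of compound-exposed mec2-1 yeast.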

Assay [3] in a line: NCI Yeast Anticancer Drug Screen. Data for the sgs1 mgt1 strain (AID 161).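 Also: 0% = growth of cultures given vehicle only.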 The conditions noted are these: S. cerevisiae sgs1 mgt1 strain, stronger effect = higher value. In short, it runs like this: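 Mutant yeast exposed to compound; growth scored against vehicle-only wells.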
The nature of assay [4]: NCI Yeast Anticancer Drug Screen. Data for the cln2 rad14 strain (AID 165).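 Also: 0% = growth equal to vehicle treated cultures.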 The conditions noted are these: S. cerevisiae cln2 rad14 strain, stronger effect = higher value. In outline: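 Each compound was tested on cln2 rad14 yeast. Inhibition of growth was calculated against vehicle-exposed controls.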
Assay [5] is described as follows: NCI Yeast Anticancer Drug Screen. Data for the bub3 strain (AID 167). The following applies: S. cerevisiae bub3 mutant strain, stronger effect = higher value. In outline:
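Mutant yeast screening strain plus compound; vehicle-treated cultures serve as the 0% inhibition reference.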

Assay [6] is described as follows: NCI Yeast Anticancer Drug Screen. Data for the mlh1 rad18 strain (AID 175). The conditions noted are these: S. cerevisiae mlh1 rad18 strain growth inhibition, stronger effect = higher value. In short, it runs like this: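 Vehicle-treated cultures served as the reference for growth inhibition in a yeast strain carrying DNA damage repair alterations exposed to each compound.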

[7] abbreviates: at 5.0 µM (retest, dose inferred, filed as 0.5).
[8] abbreviates: at 50.0 µM (retest, dose inferred, filed as 5.0).

As for `CCCC(C1=C(O)CC(C)CC1=O)C1=C(O)CC(C)CC1=O` (configuration not stated), the growth inhibition in assay [1] (setting [7]) was -6%; in assay [1] (setting [8]), -2%; in assay [1] (at 50.0 µM), -8.7%; in assay [2] (setting [7]), -5%; in assay [2] (setting [8]), -4%; in assay [2] (at 50.0 µM), 0.4%. In addition, the growth inhibition in assay [3] (setting [7]) was -4%; in assay [3] (setting [8]) it was 8%; in assay [3] (at 50.0 µM), -5.6%; in assay [4] (setting [7]), -34%; in assay [4] (setting [8]), 23%; in assay [4] (at 50.0 µM), -24.4%. The growth inhibition in assay [5] (setting [7]) was -6%; in assay [5] (setting [8]) it was 19%; in assay [5] (at 50.0 µM), -7.2%; in assay [6] (setting [7]), 4%; in assay [6] (setting [8]), 28%; in assay [6] (at 50.0 µM) it was 0.45%.
Consider `O=C1NC(O)c2cccc(Cl)c2O1` (configuration not stated), for which the growth inhibition in assay [1] (setting [7]) was 52%; in assay [1] (setting [8]) it was 99% (active); in assay [1] (at 50.0 µM), 88.8% (active); in assay [2] (setting [7]) it was 22%; in assay [2] (setting [8]), 99% (active); in assay [2] (at 50.0 µM) it was 92.2% (active). For the same molecule, the growth inhibition in assay [3] (setting [7]) was 17%; in assay [3] (setting [8]) it was 99% (active); in assay [3] (at 50.0 µM), 83.3% (active); in assay [4] (setting [7]), 5%; in assay [4] (setting [8]), 99% (active); in assay [4] (at 50.0 µM) it was 97.8% (active). For the same molecule, the growth inhibition is 15% in assay [5] (setting [7]); 98% (active) in assay [5] (setting [8]); 94.8% (active) in assay [5] (at 50.0 µM); 28% in assay [6] (setting [7]); 99% (active) in assay [6] (setting [8]); 98.3% (active) in assay [6] (at 50.0 µM).
`CSC(=S)SC(SC)S(C)(=O)=O` (configuration not stated): the growth inhibition in assay [1] (setting [7]) is -7%; in assay [1] (setting [8]), 0%; in assay [1] (at 50.0 µM), 98.5% (active); in assay [2] (setting [7]) it was -5%; in assay [2] (setting [8]), -3%; in assay [2] (at 50.0 µM) it was 99.7% (active). For the same molecule, the growth inhibition in assay [3] (setting [7]) is -5%; in assay [3] (setting [8]), -16%; in assay [3] (at 50.0 µM), 99.3% (active); in assay [4] (setting [7]), 1%; in assay [4] (setting [8]), 2%; in assay [4] (at 50.0 µM), 99.1% (active). In addition, the growth inhibition in assay [5] (setting [7]) is -5%; in assay [5] (setting [8]) it was -11%; in assay [5] (at 50.0 µM), 99.5% (active); in assay [6] (setting [7]), -8%; in assay [6] (setting [8]), -9%; in assay [6] (at 50.0 µM), 99.3% (active).
With `Cc1ccc(Cl)cc1NN`, the growth inhibition in assay [1] (setting [7]) was -1%; in assay [1] (setting [8]), 95% (active); in assay [1] (at 50.0 µM), 96.5% (active); in assay [2] (setting [7]), 5%; in assay [2] (setting [8]), 97% (active); in assay [2] (at 50.0 µM) it was 99.2% (active). Besides, the growth inhibition was 2% in assay [3] (setting [7]); 89% (active) in assay [3] (setting [8]); 48.6% in assay [3] (at 50.0 µM); -1% in assay [4] (setting [7]); 94% (active) in assay [4] (setting [8]); 97.6% (active) in assay [4] (at 50.0 µM). In addition, the growth inhibition in assay [5] (setting [7]) is -2%; in assay [5] (setting [8]), 97% (active); in assay [5] (at 50.0 µM) it was 96.9% (active); in assay [6] (setting [7]) it was 5%; in assay [6] (setting [8]), 96% (active); in assay [6] (at 50.0 µM) it was 47.6%.
On to `Cc1ccc(NN(C)c2ccc(C)cc2)cc1`, for which the growth inhibition in assay [1] (setting [7]) is -4%; in assay [1] (setting [8]) it was 2%; in assay [1] (at 50.0 µM) it was 34.3%; in assay [2] (setting [7]) it was -1%; in assay [2] (setting [8]), -8%; in assay [2] (at 50.0 µM), 16.1%. For the same molecule, the growth inhibition in assay [3] (setting [7]) was -4%; in assay [3] (setting [8]) it was -10%; in assay [3] (at 50.0 µM), -11.4%; in assay [4] (setting [7]), 5%; in assay [4] (setting [8]), -4%; in assay [4] (at 50.0 µM), 13.4%. For the same molecule, the growth inhibition in assay [5] (setting [7]) is 9%; in assay [5] (setting [8]), 18%; in assay [5] (at 50.0 µM), 27.6%; in assay [6] (setting [7]) it was -3%; in assay [6] (setting [8]) it was 1%; in assay [6] (at 50.0 µM), 3.1%.
In the case of `C/C(=N/O)C1CC(CCC2([N+](=O)[O-])CCC(C)(O)C(/C(C)=N/O)C2)([N+](=O)[O-])CCC1(C)O` (configuration not stated), the growth inhibition in assay [1] (setting [7]) was 0%; in assay [1] (setting [8]), -8%; in assay [1] (at 50.0 µM), 12.7%; in assay [2] (setting [7]), 3%; in assay [2] (setting [8]) it was -1%; in assay [2] (at 50.0 µM), 11.3%. Besides, the growth inhibition in assay [3] (setting [7]) is -1%; in assay [3] (setting [8]), -4%; in assay [3] (at 50.0 µM), -7.15%; in assay [4] (setting [7]), 5%; in assay [4] (setting [8]) it was -12%; in assay [4] (at 50.0 µM) it was 15.3%. Moreover, the growth inhibition in assay [5] (setting [7]) is 3%; in assay [5] (setting [8]), -2%; in assay [5] (at 50.0 µM) it was 90.5% (active); in assay [6] (setting [7]) it was 1%; in assay [6] (setting [8]), 0%; in assay [6] (at 50.0 µM) it was 19.9%.
Turning to `O=C(Nc1ccc(Cl)cc1)Nc1nnc(/C=C/c2ccc(Cl)c(Cl)c2)o1`, the growth inhibition in assay [1] (setting [7]) was -1%; in assay [1] (setting [8]) it was -4%; in assay [1] (at 50.0 µM) it was -6.15%; in assay [2] (setting [7]) it was 1%; in assay [2] (setting [8]), -91%; in assay [2] (at 50.0 µM) it was 19.4%. Besides, the growth inhibition is -1% in assay [3] (setting [7]); 0% in assay [3] (setting [8]); 3.6% in assay [3] (at 50.0 µM); 1% in assay [4] (setting [7]); -4% in assay [4] (setting [8]); -14.2% in assay [4] (at 50.0 µM). For the same molecule, the growth inhibition in assay [5] (setting [7]) was -44%; in assay [5] (setting [8]) it was 7%; in assay [5] (at 50.0 µM) it was -4.75%; in assay [6] (setting [7]), 1%; in assay [6] (setting [8]), -16%; in assay [6] (at 50.0 µM), -12.1%.
As for `C/C(O)=c1\cc(C#N)c(=C(C#N)C#N)nc1C`, the growth inhibition in assay [1] (setting [7]) was -4%; in assay [1] (setting [8]), -3%; in assay [1] (at 50.0 µM), 8.05%; in assay [2] (setting [7]) it was -2%; in assay [2] (setting [8]), 1%; in assay [2] (at 50.0 µM), -0.15%. Besides, the growth inhibition in assay [3] (setting [7]) is 2%; in assay [3] (setting [8]), 5%; in assay [3] (at 50.0 µM), 1.15%; in assay [4] (setting [7]), -1%; in assay [4] (setting [8]) it was -8%; in assay [4] (at 50.0 µM), -3%. Moreover, the growth inhibition in assay [5] (setting [7]) is 3%; in assay [5] (setting [8]), 11%; in assay [5] (at 50.0 µM), 10.6%; in assay [6] (setting [7]), 0%; in assay [6] (setting [8]), 3%; in assay [6] (at 50.0 µM), 46.4%.
Regarding `Cc1ccccc1N1C(=O)c2ccccc2C1=O`, the growth inhibition is 1% in assay [1] (setting [7]); 8% in assay [1] (setting [8]); 61.1% in assay [1] (at 50.0 µM); -6% in assay [2] (setting [7]); 11% in assay [2] (setting [8]); 98.8% (active) in assay [2] (at 50.0 µM). The growth inhibition was 1% in assay [3] (setting [7]); 7% in assay [3] (setting [8]); 90.1% (active) in assay [3] (at 50.0 µM); 6% in assay [4] (setting [7]); 9% in assay [4] (setting [8]); 83.3% (active) in assay [4] (at 50.0 µM). Also, the growth inhibition is 1% in assay [5] (setting [7]); 16% in assay [5] (setting [8]); 98.2% (active) in assay [5] (at 50.0 µM); 0% in assay [6] (setting [7]); 8% in assay [6] (setting [8]); 84% (active) in assay [6] (at 50.0 µM).

For the origin of these results see PubChem BioAssay (NCI).
